Assay outcomes: PubChem BioAssay, National Center for Advancing Translational Sciences (NCATS)
Hits are enriched below; roughly 6.6% of the tested compounds scored in any of these assays.
HepG2 tox: HepG2 cytotoxicity, counter-screen for TGF-b inhibitors; HepG2 CAGA-GFP viability, ATP luminescence, 18 h; 410,000 compounds, 0.76% hits; Potency, µM (top dose mostly 46.1 µM), without a hit: at the top dose activity change, negative = cytotoxicity, most hits filed as cytotoxic
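CellTiter-Glo luminescence gave cytotoxicity after 18 hours at 37 degrees C. The cells were HepG2 CAGA-GFP in 1% FBS DMEM, stimulated with 500 pg/mL TGF-beta after compound addition. %Activity was normalised to no-cell wells (complete cell-killing) and DMSO (no toxicity), and curves were fitted and classified.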
HT1080 IDH1KD tx: toxicity to HT-1080 IDH1 knockdown cells (counter line) | AID 686971 | Potency, µM (top dose mostly 46.1 µM), without a hit: at the highest dose activity, negative = toxicity, hits mostly cytotoxic | 360,000 compounds, 2% hits | HT-1080 IDH1 knockdown viability, ATP luminescence, 48 h;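 note: 0% = DMSO wells and -100% = cell-free medium wells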
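IDH1KD HT-1080 cells, 750/well, RPMI + 5% FBS; compound pinned after 2 h settling; 48 h, 37 °C; CellTiter-Glo luminescence; % activity normalised to DMSO and no-cell wells; curves fitted, classed by r2 and efficacy.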
TGFb SMAD3 inh: TGF-b pathway inhibition. HepG2 CAGA-GFP TGF-b/SMAD3 reporter, GFP fluorescence, 18 h; TGF-beta stimulated, 500 pg/mL final. Potency, µM (highest dose often 46.1 µM), inactives show at the top dose activity, negative = inhibition, most hits filed as inhibitors. 410,000 compounds, 1.2% hits. AID 588855; note: % is set by controls: 0 for no effect and ±100 for the full control effect; nearly all actives have a fitted effect of over 65% in size
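Inhibition was scored as loss of TGF-beta-induced (500 pg/mL final, 18 hours, 37 degrees C) GFP in HEPG2 cells carrying a CAGA-GFP reporter, in DMEM with 1% FBS. Well GFP was summed per cell; Activity was normalised to unstimulated and stimulated DMSO wells, then concentration-response fitting.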
KB-3-1 cytotox: kills parental KB-3-1 adenocarcinoma cells | KB-3-1 viability, CellTiter-Glo ATP luminescence, 72 h | Potency, µM (top dose mostly 46.1 µM), usual class: cytotoxic | 400,000 compounds, 1.4% hits | AID 1347075; note: % is set by controls: 0 for no effect and ±100 for the full control effect; nearly all actives have a fitted effect of over 60% in size
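Luminescent ATP read-out (CellTiter-Glo) measures survival of drug-naive KB-3-1 cells after 72 h compound exposure at 37 °C. Titration series was screened from lowest to highest concentration, with DMSO vehicle plates as background controls.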
HT1080-NT tox: kills 2HG-producing HT-1080-NT fibrosarcoma cells; Potency, µM (highest dose often 46.1 µM), inactives show top-dose activity, negative = less viability, hits mostly cytotoxic; 360,000 compounds, 1.6% hits; HT-1080-NT fibrosarcoma viability, CellTiter-Glo ATP luminescence, 48 h; AID 686970;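 note: NT is the 2HG producing partner of a matched IDH1 knockdown line; 0% = DMSO-treated cells and -100% = media-only wells without cells; nearly all actives have a fitted effect of over 55% in size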
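Read-out is CellTiter-Glo luminescence after 10 minutes at room temperature, following 48 hours' compound treatment of HT-1080-NT cells (750 cells/well, RPMI, 5% FBS, 37 degrees C).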
KB-V1 MDR tox: kills drug-selected multidrug resistant KB-V1 cells | 400,000 compounds, 3.4% hits | AID 1347076 | KB-V1 MDR cells viability, CellTiter-Glo, 72 h | Potency, µM (titrated, usually from 46.1 µM), hits mostly cytotoxic; note: % is set by controls: 0 for no effect and ±100 for the full control effect; nearly all actives have a fitted effect of over 60% in size
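qHTS viability screen in drug-selected KB-V1 MDR cells: 72 h compound treatment at 37 degrees C, ATP luminescence end point.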
* marks the source's active call; other numbers are inactive results; i = inactive; ? = inconclusive; · = not tested or not shown; ! = a repeat was not active. Calls come from the whole dose curve; as a rule, active = well fitted curve in the direction sought with a large enough effect; inconclusive = small, poorly fitted or top-dose-only effect, or another doubt; inactive = no such curve, though single readings can be large; an effect the other way counts as inactive or inconclusive. Potency is the fitted concentration of half-maximal effect.

SMILES | HepG2 tox | HT1080 IDH1KD tx | TGFb SMAD3 inh | KB-3-1 cytotox | HT1080-NT tox | KB-V1 MDR tox
Cc1ccc(NS(=O)(=O)c2cccc(C(=O)N3CCN(c4ncccn4)CC3)c2)cc1 | -7.0% | -1.9% | 2.3% | i | 4.5% | 8.2µM*
COc1ccccc1N1CCN(C(=O)c2c(C)noc2C)CC1 | 13.6% | 4.2% | 4.2% | i | 7.8% | i
COc1ccc(-c2cn[nH]c2-c2ccc(OCc3ccccc3)cc2O)cc1OC | -53.9% | 13µM* | ? | ? | ? | ?
CC(=O)c1cccc(NC(=O)c2cnn(-c3cccc(C)c3)c2-n2cccc2)c1 | 3.2% | · | -7.5% | i | · | i
Cc1cccc(C(=O)Nc2cccc(C(=O)N/N=C/c3ccc4c(c3)OCO4)c2)c1 | -9.8% | ? | -14.9% | 13µM* | 18.4µM* | i
Cc1nn(CCCC(=O)NCc2cccc(Cl)c2)c(=O)c2c1sc1ccccc12 | -3.4% | · | · | · | · | ·
C[C@@H]1CN([C@@H](C)CO)C(=O)c2cc(NS(C)(=O)=O)ccc2O[C@@H]1CN(C)Cc1ccc(C(F)(F)F)cc1 | -12.8% | 5.2% | -9.3% | i | 13.0% | i
CSc1nnc(-c2ccccc2)o1 | 2.2% | 20.7% | 0.9% | i | 2.6% | i
CCN(C(=O)CSc1nc2ccccc2n1CC(=O)NCc1ccc(OC)cc1)c1ccccc1 | -13.7% | · | 2.3% | i | · | i
Cc1nc(C)c(CCNS(=O)(=O)c2ccc(C)c(C)c2)s1 | -2.6% | · | 6.0% | ? | · | 20.6µM*
COc1ccc([C@H]2N[C@]3(CCCN(Cc4ccccc4)C3=O)[C@H]3C(=O)N(Cc4ccccc4)C(=O)[C@@H]23)cc1 | -27.6% | -4.0% | ? | i | 0.0% | i
COc1ccccc1Nc1nc(-c2sc(NC(=O)C(C)(C)C)nc2C)cs1 | -38.7% | -1.1% | ? | 8.2µM* | -0.7% | i
Cc1ccccc1CSc1nc2c([nH]c3ccccc32)c(=O)n1-c1ccccc1 | 2.5% | · | -7.9% | · | · | ·
CCc1ccccc1NC(=O)c1ccc2[nH]c(C)c(C)c2c1 | -16.5% | · | 18.3% | i | · | i
COc1ccc(N=Nc2c(C)n[nH]c2C)cc1 | -32.1% | -5.7% | 9.7% | ? | -13.4% | ?
Cc1onc(-c2ccccc2Cl)c1C(=O)N1CCc2ccccc21 | 2.4% | -9.6% | -1.5% | i | -3.2% | 23.1µM*
Cc1ccccc1Nc1nc(NCc2ccco2)c2ccccc2n1 | -36.9% | 14.6µM* | ? | ? | ? | 11.6µM*
CCN(CC)CCCOc1cc2nc(N3CCCN(C)CC3)nc(NC3CCN(C)CC3)c2cc1OC | -26.4% | · | ? | ? | · | i
Oc1ccc2ccccc2c1CN1CCN(c2ccccc2)CC1 | 1.3% | -1.6% | -7.8% | i | 6.4% | ?
CCN=c1scc(-c2ccc3c(c2)NC(=O)CO3)n1N=C1CCCC1 | -28.6% | ? | -5.9% | ? | ? | ?
COc1ccccc1NC(=O)Cn1c(=O)n(-c2ccc(C)cc2)c(=O)c2c1cnn2C | -5.7% | · | -1.4% | i | · | i
O=[N+]([O-])c1cnc(Sc2ccncn2)c([N+](=O)[O-])c1 | -98.5% | -24.3% | ? | ? | -2.0% | i
CCCCNC(=O)C1CCC(CNS(=O)(=O)c2ccc(Cl)cc2)CC1 (centres undefined) | -14.9% | · | -2.8% | i | · | i
Cn1nnnc1Sc1ncnc2scc(-c3cccc(S(C)(=O)=O)c3)c12 | -115.1% | · | ? | 20.6µM* | · | ?
COc1ccccc1NS(=O)(=O)c1cc(-c2cc(C)no2)ccc1OC | 4.3% | -27.7% | 0.6% | i | -14.8% | i
SMILES | HepG2 tox | HT1080 IDH1KD tx | TGFb SMAD3 inh | KB-3-1 cytotox | HT1080-NT tox | KB-V1 MDR tox
Cc1ccc(C)c(N(C(=O)c2nsc(Cl)c2Cl)C(C(=O)NC2CCCC2)c2ccc(O)cc2)c1 (centres undefined) | 34.8% | -16.5% | -20.9% | 20.6µM* | -24.2% | ?
CCc1cc2c(cc3c(=O)n(CC(=O)N4CCCCC4)nc(CC)n32)s1 | -15.1% | · | 0.0% | · | · | ·
O=C1c2[nH]nc(-c3ccccc3O)c2C(c2cccc(Br)c2)N1Cc1ccncc1 (centres undefined) | -38.0% | · | ? | 2.59µM* | · | ?
O=C(NCc1cccnc1)c1cc(C2CCCN(C(=O)c3cccs3)C2)on1 (centres undefined) | -18.4% | 11.9% | 4.2% | i | 22.1% | i
COc1cc2c(NC3CCN(C)CC3)nc(N3CCCN(C)CC3)nc2cc1OCCCC(C)C | 3.55µM* | · | 2.82µM* | ? | · | i
Cc1ccc(Nc2nc3ccccc3n3cnnc23)cc1C | -14.4% | 24.9% | 0.0% | i | 16.6% | i
COc1ccc(C2=NN(C(=O)c3cccs3)C(c3ccccc3O)C2)cc1 (centres undefined) | -97.6% | -26.9% | 12.6µM* | i | -28.7% | i
COc1ccc(NS(=O)(=O)c2ccc3[nH]c4c(c3c2)CCCC4)cc1Cl | -109.2% | · | ? | i | · | ?
CCc1nn(CC(=O)Nc2ccc(NC(C)=O)cc2)c(=O)c2cc3sccc3n12 | -2.4% | · | -20.7% | i | · | ?
CC(C)(C)CC(=O)NC(=S)NCCc1ccccc1 | -19.0% | 10µM* | -20.3% | i | ? | i
COc1ccc2c3c(c(=O)oc2c1OCC(=O)O)CCCC3 | 8.0% | 22.2% | -2.1% | i | 15.0% | i
CCOc1ccc(C(=O)CCC(=O)N2CCN(c3ccccc3O)CC2)cc1 | 2.51µM* | -2.4% | -1.7% | i | -0.6% | i
Cc1ccc(NC(=O)c2ccc(F)c(S(=O)(=O)NCCc3ccccc3)c2)cc1F | 10µM* | · | 11.2µM* | · | · | ·
Cc1ncc([N+](=O)[O-])n1CCOC(=O)NC(NCc1ccccc1Cl)C(Cl)(Cl)Cl (centres undefined) | 2.9% | -4.5% | ? | ? | -1.4% | 7.31µM*
COc1ccc2c(c1)C(=NN)c1cc(OC)ccc1-2 | -12.0% | ? | -1.2% | i | -15.3% | 10.3µM*
CCOc1ccc(NS(=O)(=O)c2ccc3[nH]c4c(c3c2)CCCC4)cc1 | 11.2µM* | · | 11.2µM* | i | · | i
O=C(NCCCN1CCc2ccccc2C1)Nc1ccc(Br)cc1 | -48.3% | 18.4µM* | -0.4% | i | ? | i
COC(=O)C1=C[C@@H](C(=O)OC)C2C3=C(C(=O)[C@]2(C)NC(=O)c2ccccc2)[C@H](C)[C@@H]2C(=O)N(C)C(=O)[C@@H]2[C@@H]3C1 (some centres undefined) | -0.8% | · | -12.2% | · | · | ·
